SW480 rerep – inducers of DNA re-replication in SW480 colon cancer cells; SW480 DNA re-replication, Hoechst DNA content imaging, 48 h; Potency, µM (titrated, usually from 46.1 µM), usual class: activators; AID 624297; 1.8% of 340,000 active; note: nearly all actives have a fitted effect of over 55% in size
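Readout is total intensity of Hoechst-stained nuclei, excited at 405 nm and collected at 500-530 nm. Compound treatment lasted 48 hr at 37 C in 5% CO2 before staining.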
KB-3-1 cytotox – kills parental KB-3-1 adenocarcinoma cells; 1.4% of 400,000 active; Potency, µM (titrated, usually from 46.1 µM), actives largely listed as cytotoxic; KB-3-1 viability, CellTiter-Glo ATP luminescence, 72 h; AID 1347075; note: nearly all actives have a fitted effect of over 60% in size
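Parental KB-3-1 adenocarcinoma cells in phenol-red-free DMEM with 10% FBS were pin-treated with compounds at several concentrations, incubated 72 h at 37 °C, and viability read by CellTiter-Glo luminescence; concentration-effect curves were fitted after normalization.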
HT1080NT lethal – kills 2HG-producing HT-1080-NT fibrosarcoma cells; Potency, µM (titrated, usually from 46.1 µM), usual class: cytotoxic; AID 686970; 1.6% of 360,000 active; HT-1080-NT fibrosarcoma viability, CellTiter-Glo ATP luminescence, 48 h;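 note: NT is the 2HG producing partner of a matched IDH1 knockdown line; nearly all actives have a fitted effect of over 55% in size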
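Read-out is CellTiter-Glo luminescence after 10 minutes at room temperature, following 48 hours' compound treatment of HT-1080-NT cells (750 cells/well, RPMI, 5% FBS, 37 degrees C).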
KB-V1 cytotox – kills drug-selected multidrug resistant KB-V1 cells | KB-V1 MDR cells viability, CellTiter-Glo, 72 h | Potency, µM (doses to about 46.1 µM), actives largely listed as cytotoxic | 3.4% of 400,000 active; note: nearly all actives have a fitted effect of over 60% in size
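KB-V1 cells (P-gp-expressing MDR subline of KB-3-1) in phenol-red-free DMEM with 10% FBS were exposed to library compounds over a concentration series for 72 h at 37 degrees C. Viability read by CellTiter-Glo luminescence; concentration-effect curves fitted after normalization.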
HT1080 IDH1KD tx – kills HT-1080 cells with IDH1 knockdown | HT-1080 IDH1 knockdown viability, ATP luminescence, 48 h | 2% of 360,000 active | Potency, µM (highest dose often 46.1 µM), most hits filed as cytotoxic | AID 686971
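IDH1KD HT-1080 cells, 750/well, RPMI + 5% FBS; compound pinned after 2 h settling; 48 h, 37 °C; CellTiter-Glo luminescence; % activity normalised to DMSO and no-cell wells; curves fitted, classed by r2 and efficacy.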
MCF10A rerep – inducers of DNA re-replication in MCF 10A breast cells. MCF 10A DNA re-replication, Hoechst nuclear intensity, 48 h. Potency, µM (titrated, usually from 46.1 µM), actives largely listed as activators. 2.9% of 350,000 active. AID 624296; note: nearly all actives have a fitted effect of over 50% in size
A number is an active result; [ ] = dose if it differs, or a comment. Sampled rows, rich in hits. Any-hit rate of the full collection: about 8%. Calls come from the whole dose curve; as a rule, active = well fitted curve in the direction sought with a large enough effect; inconclusive = small, poorly fitted or top-dose-only effect, or another doubt; inactive = no such curve, though single readings can be large; an effect the other way counts as inactive or inconclusive.

For CN(C(=O)COC(=O)c1n[nH]c2ccccc12)c1ccccc1 the results were SW480 rerep inactive, KB-3-1 cytotox inactive, HT1080NT lethal inactive, KB-V1 cytotox 8.2µM, HT1080 IDH1KD tx inactive and MCF10A rerep inactive.
Screening CN1CCC(Oc2ccccc2Sc2ccc(C(F)(F)F)cc2)CC1 returned SW480 rerep inconclusive, KB-3-1 cytotox inactive, HT1080NT lethal inactive, KB-V1 cytotox inactive, HT1080 IDH1KD tx inactive and MCF10A rerep 8.2µM.
For Cc1cc(NC(=O)c2cc(-c3ccncc3)nc3ccccc23)ccc1Br the results were SW480 rerep inactive, KB-3-1 cytotox inconclusive, HT1080NT lethal inactive, KB-V1 cytotox 8.2µM, HT1080 IDH1KD tx inactive and MCF10A rerep inconclusive.
Screening COc1ccc(C2CC(c3c(-c4ccccc4)c4cc(Cl)ccc4[nH]c3=O)=NN2C(=O)CCC(=O)O)cc1 (configuration not stated) returned SW480 rerep inactive, KB-3-1 cytotox inactive, HT1080NT lethal inactive, KB-V1 cytotox inactive, HT1080 IDH1KD tx inconclusive and MCF10A rerep inactive.
For COc1ccc(N2CCN(C(=O)c3cc4c(=O)oc5ccc(C)cc5c4s3)CC2)cc1 the results were KB-3-1 cytotox inactive and KB-V1 cytotox inactive.
Screening COC(=O)c1c(S(=O)(=O)N2CCOCC2)c(C)n(C)c1C returned SW480 rerep inactive, KB-3-1 cytotox inactive, HT1080NT lethal inactive, KB-V1 cytotox inactive, HT1080 IDH1KD tx inactive and MCF10A rerep inconclusive.
CN(c1ccccc1)S(=O)(=O)c1cccc(C(=O)NC2CCCCC2)c1 was read as SW480 rerep inactive, KB-3-1 cytotox inactive, HT1080NT lethal inactive, KB-V1 cytotox 14.6µM, HT1080 IDH1KD tx inactive and MCF10A rerep inconclusive.
`COc1ccc(-c2cccc(NS(=O)(=O)c3cccc([N+](=O)[O-])c3)c2)nn1` gave SW480 rerep inconclusive, KB-3-1 cytotox inactive, HT1080NT lethal inactive, KB-V1 cytotox inactive, HT1080 IDH1KD tx inactive and MCF10A rerep inactive.
`Cc1cc(C)cc(OCC(=O)Nc2cccc(S(=O)(=O)NC3=NCCC3)c2)c1` gave SW480 rerep 21µM, KB-3-1 cytotox inconclusive, HT1080NT lethal inactive[9.24 µM], KB-V1 cytotox inactive, HT1080 IDH1KD tx inactive and MCF10A rerep inconclusive.
Screening COc1ccc(-c2ccc(CCC(=O)O)n2-c2ccccc2C(F)(F)F)cc1 returned KB-3-1 cytotox 18µM and KB-V1 cytotox inactive.
CCN1CCN(C(c2ccccc2)c2nnnn2C(C)(C)C)CC1 (configuration not stated) was read as KB-3-1 cytotox inactive, HT1080NT lethal inactive, KB-V1 cytotox inactive and HT1080 IDH1KD tx inactive.
`O=C(CCN1C(=O)c2cccc3cccc(c23)C1=O)NC1CCS(=O)(=O)C1` (configuration not stated) gave SW480 rerep inactive, KB-3-1 cytotox inactive, HT1080NT lethal inactive, KB-V1 cytotox inactive, HT1080 IDH1KD tx inactive and MCF10A rerep inactive.
`Nc1ncnc2c1c(-c1ccc(Oc3ccccc3)cc1)cn2C1CCCC1` gave SW480 rerep inactive, KB-3-1 cytotox inactive, HT1080NT lethal 23µM, KB-V1 cytotox inconclusive, HT1080 IDH1KD tx 21µM and MCF10A rerep inconclusive.
Screening CCCCc1ccc(NC(=O)CSc2nc(=O)n(CCN(CC)CC)c3c2CCC3)cc1 returned SW480 rerep inconclusive, KB-3-1 cytotox inactive, HT1080NT lethal inactive, KB-V1 cytotox inactive, HT1080 IDH1KD tx inactive and MCF10A rerep inactive.
CCN(CC)c1ccc(-c2n[nH]c(=S)n2-c2ccccc2)cc1 was read as SW480 rerep inconclusive, KB-3-1 cytotox 13µM, HT1080NT lethal inconclusive, KB-V1 cytotox 23.1µM, HT1080 IDH1KD tx 20.6µM and MCF10A rerep inconclusive.
`O=[N+]([O-])c1c(Nc2ccccc2O)ccc2nonc12` gave SW480 rerep inactive, KB-3-1 cytotox inactive, HT1080NT lethal inactive, KB-V1 cytotox inactive, HT1080 IDH1KD tx inactive and MCF10A rerep inconclusive.
Cc1ccc(/C=N/NC(=O)c2c(C)nc3ccc(Br)cn23)cc1 was read as SW480 rerep 1.5µM, KB-3-1 cytotox 1.5µM, HT1080NT lethal 1.3µM, KB-V1 cytotox 1.3µM, HT1080 IDH1KD tx 0.58µM and MCF10A rerep inconclusive.
